TEAD-YAP inh: TEAD-YAP interaction inhibition; inhibition, % at 9.12 µM; AID 1259422; actives 1.4% (n = 640,000); HEK-TIYL cells, TEAD-Gal4/YAP UAS-luciferase luminescence; in the data active = inhibition above about 32%
GPR151 ag: activates the human receptor GPR151. Q8TDV0. PathHunter beta-arrestin GPR151 cells, luminescence. actives 1% (n = 650,000). activation, % at 11.2 µM; in the data active = activation above about 4.9%
MITF primary: blocks human microphthalmia-associated transcription factor; O75030; AlphaScreen MITF homodimerization, bead proximity signal; inhibition, % at 2.6 µM; actives 0.91% (n = 650,000); AID 1259374; in the data active = inhibition above about 50%
Target sequence (O75030 whole entry, looked up): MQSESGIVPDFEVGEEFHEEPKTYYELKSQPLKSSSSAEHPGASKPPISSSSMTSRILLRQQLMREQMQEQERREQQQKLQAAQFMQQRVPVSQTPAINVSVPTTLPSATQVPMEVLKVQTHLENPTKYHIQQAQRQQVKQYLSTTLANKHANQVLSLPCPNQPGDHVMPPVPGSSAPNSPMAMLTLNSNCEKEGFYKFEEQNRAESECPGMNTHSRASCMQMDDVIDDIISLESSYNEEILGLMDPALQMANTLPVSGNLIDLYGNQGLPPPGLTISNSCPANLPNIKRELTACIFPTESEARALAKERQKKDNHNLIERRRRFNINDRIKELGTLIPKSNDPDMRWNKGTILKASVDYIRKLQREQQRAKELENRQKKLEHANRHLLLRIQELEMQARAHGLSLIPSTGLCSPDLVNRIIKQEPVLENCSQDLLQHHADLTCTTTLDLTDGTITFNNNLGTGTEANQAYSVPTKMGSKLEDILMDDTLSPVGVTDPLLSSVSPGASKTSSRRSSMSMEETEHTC
FBW7 activator: activators of human E3 ligase FBW7; AID 1259310; normalized activity (activation), % at 26.1 µM; actives 0.13% (n = 650,000); Q969H0; AlphaScreen FBW7–phospho-cyclin E peptide binding, activator screen; in the data active = normalized activity above about 1.9%;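 also: purified mutant Fbw7 with reduced substrate affinity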
Each line names hits and unclear results; the compound was inactive in the other large screens. Sampled rows, rich in hits. Any-hit rate of the full collection: about 3.5%.

Fc1cccc(Nc2nc3nonc3nc2Nc2cccc(F)c2)c1	none
O=C1CCCC2=C1C(c1cn[nH]c1-c1ccc(F)cc1)C1=C(CCCC1=O)O2	TEAD-YAP inh 49.0
COc1cc(C(=O)/C=C/c2ccc(OCC(N)=O)cc2)cc(OC)c1OC	FBW7 activator 2.0
COc1cc(/C=N/NC(=O)c2cncc(Br)c2)cc(Br)c1O	none
CCOc1ccc(NC(=O)c2cnn3ccccc23)cc1	TEAD-YAP inh 94
CCN1C(=O)CC(C(=O)Nc2ccc(Br)cc2)SC1=Nc1ccc(OC)cc1 (configuration not stated)	TEAD-YAP inh 33.7
O=C(c1ccc(Oc2ccccc2)cc1)c1coc2ccc(O)cc12	TEAD-YAP inh 55
COc1cc2nc(Oc3ccccc3)nc(Nc3ccccc3)c2cc1OC	TEAD-YAP inh 37.6
Cc1ccc(N2C(N)=C(C#N)C(c3ccc4c(c3)OCO4)C3=C2CC(C)(C)CC3=O)cc1 (configuration not stated)	TEAD-YAP inh 42
CCOC(=O)c1cc(S(=O)(=O)N(C)c2cccc(C)c2)cn1C	none
O=C(Nc1ccc(F)cc1F)c1ccc(Cl)c([N+](=O)[O-])c1	TEAD-YAP inh 56.0
Fc1cccc(C2C=C(c3cccs3)Nc3ncnn32)c1 (configuration not stated)	none
C=CCn1cc(/C=c2\sc3n(c2=O)C(c2ccc(Cl)cc2)C(C(=O)OCC)=C(C)N=3)c2ccccc21 (configuration not stated)	none
COC(=O)c1ccccc1NC(=O)CCS(=O)(=O)c1ccc(OC)cc1	none
CCCCS(=O)(=O)/C=C\C=C\S(=O)(=O)CCCC	TEAD-YAP inh 90
Cc1ccccc1-n1nc2c(c1NC(=O)c1ccc(Br)cc1)CSC2	none
O=[N+]([O-])c1ccc(S(=O)(=O)NCCCCl)cc1	none
CCCN(C(=O)CCl)C1CCS(=O)(=O)C1 (configuration not stated)	TEAD-YAP inh 50.3
CC1CCN(c2nc3ncccc3nc2-c2ccccc2)CC1	FBW7 activator 2.1
COc1ccc(Cl)cc1NC(=O)c1c(O)c2c(n(CC(C)C)c1=O)CCCC2	none
COc1cc(C#N)ccc1OCC(=O)NC(C)c1ccc(F)cc1 (configuration not stated)	none
COc1cc(NC(=O)c2cnc(N3CCN(c4ccccn4)CC3)s2)cc(OC)c1OC	TEAD-YAP inh 40.6
CCOC(=O)C1CCN(c2ccc3nncn3n2)CC1	none
O=C(Cn1c(=O)oc2cc(S(=O)(=O)NC3CCCC3)ccc21)Nc1ccc(F)cc1	none
COc1ccc(C)cc1NS(=O)(=O)c1ccc(C)cc1	none
O=S(=O)(NCC(c1cccs1)S(=O)(=O)c1ccccc1)c1cccs1 (configuration not stated)	none
Oc1ccc(-c2cnc3ccc(NCc4cccs4)nn23)cc1	TEAD-YAP inh 62
O=C1N[C@H](CO)C(=O)N2CCN(C(=O)c3ccc(C(F)(F)F)cc3)C[C@H]12	none
CC1CCCCN1C(=O)c1ccc(S(=O)(=O)c2cccc(Cl)c2)c([N+](=O)[O-])c1 (configuration not stated)	TEAD-YAP inh 38
CCOc1ccccc1OCC(=O)N/N=C/c1ccc(O)cc1	TEAD-YAP inh 57
CCN(C(C)=O)c1nnc(-c2ccc(C)cc2)s1	TEAD-YAP inh 47
CC(=O)N[C@@H](C)C(=O)NCC1Cc2cc(C)cc(-c3ccc4nc(C)ccc4c3)c2O1 (some centres not stated)	none
O=C(Nc1ccccc1Cl)c1sc2ccccc2c1Cl	none
O=C(N/N=C/c1ccccc1F)/C(=C/c1ccccc1O)NC(=O)c1ccccc1	TEAD-YAP inh 89
COc1cccc(/C=N/NC(=O)c2cc3ccccc3cc2O)c1O	TEAD-YAP inh 53
Cc1cc2cc(CNC(=O)c3cccc(Cl)c3)ccc2[nH]1	none
CCOc1ccccc1-n1c(C)cc(/C=C2\C(=N)N3C(C)=CSC3=NC2=O)c1C	none
Cc1ccc(C#N)c(SCC(=O)Nc2ccccc2C(=O)O)n1	TEAD-YAP inh 33
COc1ccc(NC(=O)COc2ccc(CNCCCO)cc2OC)cc1	none
OCCNc1ncnc2nc(N3CCN(Cc4ccc5c(c4)OCO5)CC3)[nH]c12	none
CC(=O)OC[C@H]1O[C@H](C/C=N/O[C@@H](C)c2cn([C@H](CO)Cc3ccccc3)nn2)C=C[C@@H]1OC(C)=O	none (no result: TEAD-YAP inh)
Cc1cc(S(=O)(=O)O)ccc1N1N=C(C(=O)O)CC1=O	MITF primary 71
CC(=O)N(c1ccc(C(N)=O)cc1)C(C(=O)Nc1ccc2c(c1)OCCO2)c1ccc(Cl)cc1 (configuration not stated)	none
Cc1ccc(S(=O)(=O)c2c(O)cc(C)c(NS(=O)(=O)c3ccc(Br)cc3)c2C)cc1	MITF primary 63.4
Cc1nc2ccc(C(=O)N/N=C/c3cc([N+](=O)[O-])ccc3O)cc2[nH]1	MITF primary 92, FBW7 activator 1.9
Cc1cc(C)c(C(=O)Nc2ccc3c(c2)OCCO3)c(C)c1	none
O=C(NCCOc1ccc(Cl)cc1)c1ccco1	FBW7 activator 2.3
Cc1cc(=O)oc2cc(OCC(O)Cn3c(C)nc4ccccc43)ccc12 (configuration not stated)	TEAD-YAP inh 50
COc1ccc(NC(=O)CSc2nc3ccccc3c(=O)n2CCc2ccc(S(N)(=O)=O)cc2)c(OC)c1	none
CC(=O)Nc1cc2nn(-c3ccccc3)nc2cc1C	TEAD-YAP inh 50.1
COc1cccc(CC(=O)N2CCC3(CC2)OCc2ccccc2O3)c1	none
COc1ccc(CSc2n[nH]c(C)n2)cc1Br	TEAD-YAP inh 34.4
c1ccc(COC2CCCN(Cc3nc(-c4cccs4)no3)C2)nc1 (configuration not stated)	none
COc1ccc(-c2cncc3ccc(C(=O)NCc4ccccc4)nc23)cc1	TEAD-YAP inh 68.3
COc1ccc(Cl)cc1C(=O)NNC(=O)C1=NNC(=O)CC1	none
COC(=O)c1ccccc1N=C/C(C(=O)C(F)(F)F)=C(\O)c1cccs1	none
CCc1ccc(NC(=O)C(=O)NCC(C)O)cc1 (configuration not stated)	none
CCC(Sc1nc2ccsc2c(=O)n1CCC(C)C)C(=O)Nc1ccc2c(c1)OCO2 (configuration not stated)	none
O=C(Nc1cccc(O)c1)c1cc(-c2cccs2)on1	TEAD-YAP inh 77
COc1cc(C(=O)Nc2ccc3c(c2)oc2ccccc23)cc(OC)c1OC	TEAD-YAP inh 56.9
CCC(O)CNC(=O)c1cccc(OC2CCN(S(=O)(=O)N(C)C)CC2)c1 (configuration not stated)	none
COc1cc(C2C(C#N)=C(N)N(c3ccc(C)cc3)C3=C2C(=O)CC(C)(C)C3)cc(OC)c1OC (configuration not stated)	TEAD-YAP inh 54
COCCCN1C(=O)c2[nH]nc(-c3ccccc3O)c2C1c1ccc(OC)c(OC)c1 (configuration not stated)	none
O=C(c1ccc(N2CCC(NC3CCOCC3)CC2)cc1)N1CCc2ccccc2C1	none
N#Cc1ccc(OCCOCCn2cncn2)cc1	none

Source: PubChem BioAssay
